The structures appear in SMILES notation.

This passage reports Inhibition results from ChEMBL document CHEMBL1157539, “Thousands of chemical starting points for antimalarial lead identification” (Nature, 2010).

This experiment has as its system Plasmodium falciparum. The experiment is described as follows: GSK_TCMDC: Inhibition of Plasmodium falciparum 3D7 in whole red blood cells, using parasite LDH activity as an index of growth. Test compounds present at 2uM. It counts as functional.
In turn, `Cc1ccc(OCC2CCN(c3ncc(C(=O)NC4CC4)cc3Cl)CC2)cc1` displayed an Inhibition of 88%.
As to `c1ccc(CN2CCN(c3cc(-c4cncc(-c5ccccc5)c4)nc(-c4ccccc4)n3)CC2)cc1`, the Inhibition is listed as 88%.
With `CCCCCCN1CCN(Cc2cccc(NC(=O)c3ccc(Cl)c(Cl)c3)c2)CC1.O=C(O)C(F)(F)F` the figure was 85%.
The molecule `Cl.O=C(NC1CCC(CCN2CCc3ccc(-c4cnccn4)cc3CC2)CC1)c1cccc(-n2cccn2)c1` (stereo unspecified) gave an Inhibition of 93%.
With `O=C(O)C(F)(F)F.OCCN1CCN(Cc2ccc(-c3cccc(-c4nc5cc(C(F)(F)F)ccc5[nH]4)c3)cc2)CC1` the figure was 99%; with `O=C(Nc1cc(Cl)c(Cl)cc1NC(=O)c1cccc(-c2ccccc2)c1O)c1cccc(-c2ccccc2)c1O`, 100%; with `CNc1nc(N/N=C/c2cc3c(cc2[N+](=O)[O-])OCO3)nc(Nc2cccc(C(F)(F)F)c2)n1`, 100%.
`Fc1ccc2c(NN=Cc3ccc(Cl)cc3)ccnc2c1` showed an Inhibition of 100%.
With `Cc1ccc(NC(=O)c2ccc3nccnc3c2)cc1OC1CCN(Cc2ccc(F)cc2)CC1.O=C(O)C(F)(F)F` the figure was 87%; with `COc1ccc(NC(=O)Nc2ccc(C)c(-c3ccc(C(=O)NCCN4CCCC4)cc3)c2)cc1`, 95%.
With `N#Cc1ccc(CN2CCCN(Cc3cccc(NC(=O)c4ccc(-c5ccccc5)cc4)c3)CC2)cc1.O=C(O)C(F)(F)F` the figure was 88%; with `CN(C)C(=O)c1cc(CNCc2ccccc2)ccc1-c1cccc(CNCc2ccc(-c3ccccc3)cc2)c1.O=C(O)C(F)(F)F`, 90%.
With `CN1CCC(Oc2ccc(NC(=O)c3ccc4c(=O)n(Cc5ccccc5)cnc4c3)cc2Cl)CC1` the figure was 95%.
`Cl.Clc1ccc(CCNCCCCCCNCCc2ccc3c(c2)OCO3)cc1`: the Inhibition was 91%.
Molecule `COc1cc(F)c2nccc([C@@H](O)CN3CCC(NCc4nc5cccc(F)c5[nH]4)CC3)c2c1.O=C(O)C(=O)O` registered an Inhibition of 99%.
With `Cc1c(CNCCCNc2nc3cscc3[nH]2)sc(C(F)F)c1Br.Cl` the figure was 99%; with `CCOC(=O)c1ccc(NC(=O)Nc2ccc(-c3cccc(-c4nc5cc(F)ccc5[nH]4)c3)cc2)cc1`, 100%; with `c1ccc(-c2nc(Nc3nc4ccccc4[nH]3)[nH]c2-c2ccccc2)cc1`, 96%.
The value for `COc1ccc2nccc(NC(=O)C3(O)CCC(NCc4ccc5c(c4)NCCS5)CC3)c2n1.Cl` (stereo unspecified) was 93%.
The value for `Cc1cccc2nc(-c3cccc(-c4cccc(NC(=O)C(C)CN(C)C)c4)c3)[nH]c12` (stereo unspecified) was 100%; that for `Cc1cc(NCC(C)C)c2[nH]nc(-c3ccccc3)c2n1` was 99%; that for `COc1ccc(Nc2ncc3c(-c4cccc(NC(=O)Cc5cccc(F)c5)c4)c[nH]c3n2)cc1OC` was 100%.
In turn, `CCCC(C)Nc1nc(C)cc(N[C@@H](Cc2ccccc2)C(=O)Nc2ccccc2)n1.O=C(O)C(F)(F)F` (stereo partly specified) showed an Inhibition of 100%.
With `CC(C)c1cc(Oc2c(I)cc(CCNC(=N)N)cc2I)ccc1O.Cl` the figure was 98%; with `Cc1ccccc1NC(=O)C1CSCN1C(=O)OCc1ccccc1` (stereo unspecified), 91%; with `COc1ccc(-c2ccc(NC(=O)c3ccc(C#N)cc3)cc2)cc1CN1CCNCC1.O=C(O)C(F)(F)F`, 96%.
`O=C(/C=C/c1ccc(Cl)c(Cl)c1)N1CCCC(CCCN2CCC(c3c[nH]c4ccccc34)CC2)C1` (stereo unspecified) yielded an Inhibition of 89%.
The value for `COc1ccc([N+](=O)[O-])cc1N(Cc1ccccc1-c1ccccc1)S(=O)(=O)c1ccc(C(F)(F)F)cc1[N+](=O)[O-]` was 88%; that for `COc1ccc(CN2CCCC(N3CC4(OC3=O)c3ccccc3-c3ccccc34)C2)c(O)c1` (stereo unspecified) was 92%.
The value for `O=C(NCCCCCCNCc1ccc(-c2ccccc2)cc1)Nc1ccc(Cl)c(Cl)c1` was 90%; that for `COc1cc(C(=O)Nc2ccc(-c3nc4ccccc4[nH]3)cc2)cc(OC)c1OC` was 99%.
With `CC(Cc1ccc(C(=O)OCCOC(=O)c2ccc(CC(C)NCC(O)c3cccc(C(F)(F)F)c3)cc2)cc1)NCC(O)c1cccc(C(F)(F)F)c1` (stereo unspecified) the figure was 98%; with `COC(=O)Nc1cc(C(F)(F)F)ccc1N1CCCC(NS(=O)(=O)c2ccc(C(C)(C)C)cc2)C1` (stereo unspecified), 97%.
Molecule `COc1ccc(CNCc2ccccc2)cc1-c1ccc(S(=O)(=O)NCCN2CCCC2)c(F)c1.O=C(O)C(F)(F)F` showed an Inhibition of 87%.
With `CC(C)(C)c1ccc(-c2ccccc2CNC(=O)c2cccc(O)c2)cc1` the figure was 99%; with `COc1ccc(C)c(Nc2ccnc(Nc3cccc(-c4nc5ccccc5[nH]4)c3)n2)c1.Cl`, 98%.

The Inhibition is the percentage by which the read-out fell short of the control. Higher therefore signals a response far below the control.
